Only some compounds are listed: those with a hit (about 3.4% of all), similar ones and a draw of the others.
ADAM17 inh – inhibits human ADAM17 | P78536 | recombinant ADAM17, EDANS/DABCYL FRET peptide cleavage | inhibition, % at 6.95 µM | 370,000 compounds, 0.83% hits | AID 720648;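 active means inhibition above the mean of compounds lying between control limits plus 3 SD, set per campaign, cut at about 8.5% in these data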;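 further: 0% = DMSO-only wells as the low control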
CendR NRP1 mod – alters CendR peptide binding to human NRP-1. O14786. FAM-RPARPAR peptide binding to NRP-1, fluorescence polarization. inhibition, % at 25 µM. 360,000 compounds, 0.85% hits;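 active means inhibition or corrected inhibition above about 18%, plus a signal ratio from 0.5 to 1.5, limit read from the data, passing the limit was not always enough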
HGIII-sPLA2 inh – Inhibits HGIII-sPLA2 liposome hydrolysis, primary screen; Q9NZ20; QFRET BODIPY PC-A2 liposome hydrolysis, fluorescence; inhibition, % at 12.2 µM; 370,000 compounds, 0.56% hits; AID 743126;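 active means inhibition above mean plus 3 SD of compounds lying within the high and low control bounds, cut at about 19% in these data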;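 further: 0% = median of test compound wells and 100% = no enzyme DMSO wells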
proKLK7 act – activates the human kallikrein-7 zymogen. purified proKLK7, EDANS-DABCYL substrate fluorescence; 100% is mature enzyme control, 0% vehicle. activation, % at 7 µM. 370,000 compounds, 0.9% hits. AID 652039;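 active means activation above the mean of all tested compounds plus 3 SD, computed per campaign excluding outliers beyond control limits, cut at about 13% in these data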
ADAM10 inh – inhibitors of human ADAM10; O14672; recombinant ADAM10, EDANS/DABCYL FRET peptide cleavage, 3 h; inhibition, % at 7 µM; 370,000 compounds, 0.62% hits; AID 720582;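 active means inhibition above a per-campaign cutoff equal to the mean of compounds falling between control-based bounds plus 3 SD, cut at about 20% in these data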;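 further: 0% = DMSO wells while the 100% control is not disclosed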
Target sequence (O14672 214-748 limits assumed): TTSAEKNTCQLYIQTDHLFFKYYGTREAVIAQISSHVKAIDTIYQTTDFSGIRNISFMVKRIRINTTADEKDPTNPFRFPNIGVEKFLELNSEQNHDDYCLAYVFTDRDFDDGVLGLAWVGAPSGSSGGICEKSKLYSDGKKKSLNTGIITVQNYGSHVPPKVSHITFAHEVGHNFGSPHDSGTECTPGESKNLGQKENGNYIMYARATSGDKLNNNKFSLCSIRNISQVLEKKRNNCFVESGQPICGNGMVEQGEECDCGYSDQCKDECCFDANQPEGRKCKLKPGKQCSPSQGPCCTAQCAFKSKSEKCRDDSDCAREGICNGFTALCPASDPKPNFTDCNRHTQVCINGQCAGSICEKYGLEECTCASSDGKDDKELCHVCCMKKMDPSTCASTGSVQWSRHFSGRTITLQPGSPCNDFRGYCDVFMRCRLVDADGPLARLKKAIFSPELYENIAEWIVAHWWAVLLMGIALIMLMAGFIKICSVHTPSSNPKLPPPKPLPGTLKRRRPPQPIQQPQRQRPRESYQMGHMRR
ADAM10 ctr – counter-screen for ADAM17 exosite inhibitors: inhibitors of human ADAM10 | shares compounds with ADAM17 inh | recombinant ADAM10, EDANS/DABCYL FRET peptide cleavage, 3 h | inhibition, % at 6.95 µM | 2,900 compounds, 47% hits | AID 743256;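 active means mean inhibition over the triplicate runs exceeds the activity threshold set in the earlier primary screen, cut at about 20% in these data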;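 further: 0% = DMSO wells and 100% = marimastat wells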
ADAM17 confirm – confirmation of inhibitors of human ADAM17; inhibition, % at 6.95 µM; recombinant ADAM17, EDANS/DABCYL QFRET peptide cleavage; shares compounds with ADAM17 inh; 2,900 compounds, 65% hits; AID 743257;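 active means mean inhibition across replicates above the hit cutoff set in the primary screen, cut at about 8.5% in these data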;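 further: 0% = DMSO wells and 100% = marimastat wells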
An asterisk follows results filed as active.

For COc1ccc(OC)c(NC(=O)c2cc(-c3ccc(F)cc3OC(C)C)n[nH]2)c1 the results were ADAM17 inh 8.8*, CendR NRP1 mod 2, HGIII-sPLA2 inh -17, proKLK7 act 0, ADAM10 inh 17, ADAM10 ctr 11 and ADAM17 confirm 9.3*.
Screening COC(=O)[C@H]1C[C@]2(C/C=C(\C)CCC=C(C)C)c3ccccc3N[C@H]2N1 returned ADAM17 inh 0, HGIII-sPLA2 inh 1 and ADAM10 inh 6.
For Oc1cccc2ccc(Nc3ccccn3)nc12 the results were ADAM17 inh 50*, CendR NRP1 mod -16, HGIII-sPLA2 inh -3, proKLK7 act 0, ADAM10 inh 60*, ADAM10 ctr 32* and ADAM17 confirm 47*.
Screening C[C@H]1C(c2ccccc2F)O[C@]2(C[C@H](O)c3c(ccc4ccccc34)O2)C[C@@H]1O (some centres undefined) returned ADAM17 inh -3, HGIII-sPLA2 inh -28, proKLK7 act 1 and ADAM10 inh -4.
OC1(c2ccccc2)CC(c2ccccc2)c2ccccc2O1 (centres undefined) was read as ADAM17 inh 9.2*, CendR NRP1 mod -3, HGIII-sPLA2 inh -17, proKLK7 act 0, ADAM10 inh 14, ADAM10 ctr 30* and ADAM17 confirm 16*.
Screening CC(C)COc1ccc(CSCCNC(=S)Nc2ccccc2)cc1 returned ADAM17 inh 9.1*, CendR NRP1 mod 6, HGIII-sPLA2 inh -23, proKLK7 act 0, ADAM10 inh 17, ADAM10 ctr 29* and ADAM17 confirm 13*.
`CCCCCN1CCCCC(NC(=O)c2ccc(F)cc2)C1=O` (centres undefined) gave ADAM17 inh -2, HGIII-sPLA2 inh 2, proKLK7 act 0 and ADAM10 inh 0.
Screening CSc1ccc(C=NNC(=O)c2cc(-c3ccc(Cl)cc3)n[nH]2)cc1 returned ADAM17 inh -6, HGIII-sPLA2 inh -2, proKLK7 act -22 and ADAM10 inh -30.
S=C(NCc1ccccc1)Nc1ccc2cn[nH]c2c1 was read as ADAM17 inh -1, CendR NRP1 mod 4, HGIII-sPLA2 inh 8, proKLK7 act 0 and ADAM10 inh 3.
For COc1ccc(NC(=O)c2oc3ccccc3c2NC(=O)C(C)(C)C)cc1 the results were ADAM17 inh 9.7*, CendR NRP1 mod -15, HGIII-sPLA2 inh -4, proKLK7 act 1, ADAM10 inh 9, ADAM10 ctr 9 and ADAM17 confirm 8.8*.
COCc1cn(-c2cccc(-c3noc4c3C(=O)N(CC(=O)N3CCOCC3)CC4)c2)nn1 was read as ADAM17 inh 1, HGIII-sPLA2 inh 1, proKLK7 act 0 and ADAM10 inh 1.
Screening CCOC(=O)[C@@]12CCCC3=C1N(CCC3)C(=O)[C@H]2CC(=O)NCc1cccc2ccccc12 returned ADAM17 inh 1, HGIII-sPLA2 inh -6, proKLK7 act 0 and ADAM10 inh 3.
Screening C[C@H](O)[C@@H]1CN2CCc3c([nH]c4cccc(-c5ccccc5)c34)[C@@H]2C[C@@H]1N(C)C(=O)C1CCCCC1 returned ADAM17 inh -62, HGIII-sPLA2 inh 6, proKLK7 act 5 and ADAM10 inh -229.
Cc1ccc(C(=O)CC(C(=O)O)P(=O)(c2ccccc2)c2ccccc2)cc1 (centres undefined) was read as ADAM17 inh 0, CendR NRP1 mod 11, HGIII-sPLA2 inh -2, proKLK7 act 1 and ADAM10 inh 3.
`CCC1(CC)SCCNC1=O` gave ADAM17 inh 9.1*, CendR NRP1 mod 7, HGIII-sPLA2 inh -6, proKLK7 act 1, ADAM10 inh 7, ADAM10 ctr -2 and ADAM17 confirm 2.
`CNC(=O)CCc1nc(-c2ccc(C(C)C)cc2)no1` gave ADAM17 inh -3, HGIII-sPLA2 inh 0 and ADAM10 inh -4.
Screening CC(C)CN1C(=O)[C@]2(CC(=O)N(C)C2c2ccccc2)c2cc(-n3cc(CN(C)C)nn3)ccc21 (some centres undefined) returned ADAM17 inh 1, HGIII-sPLA2 inh -3, proKLK7 act 0 and ADAM10 inh 3.
CCOc1ccc(NC(=O)CN2CCN(c3ccc(F)cc3)CC2)cc1S(=O)(=O)N1CCCC1 was read as ADAM17 inh 11*, CendR NRP1 mod -1, HGIII-sPLA2 inh -3, proKLK7 act 0, ADAM10 inh -1, ADAM10 ctr 2 and ADAM17 confirm 5.
Screening CC(CC(=O)OCC(=O)NCc1ccc(Cl)cc1)c1ccccc1 (centres undefined) returned ADAM17 inh 11*, CendR NRP1 mod 20, HGIII-sPLA2 inh -15, proKLK7 act -1, ADAM10 inh 0, ADAM10 ctr 14 and ADAM17 confirm 10*.
Cc1ccc(-n2c(SCC(=O)Nc3ccc(S(=O)(=O)Nc4cc(C)nc(C)n4)cc3)nnc2-c2ccncc2)cc1 was read as ADAM17 inh -5, HGIII-sPLA2 inh -75, proKLK7 act 0 and ADAM10 inh -18.
COc1ccc(C(O)c2nc(-c3cccc(F)c3)cs2)cc1 (centres undefined) was read as ADAM17 inh 9.9*, CendR NRP1 mod 12, HGIII-sPLA2 inh -25, proKLK7 act 1, ADAM10 inh 18, ADAM10 ctr 2 and ADAM17 confirm 2.
COc1ccc(C(=O)N(Cc2sccc2C)C2CCS(=O)(=O)C2)cc1 (centres undefined) was read as ADAM17 inh 9.1*, CendR NRP1 mod -3, HGIII-sPLA2 inh 1, proKLK7 act 0, ADAM10 inh 0, ADAM10 ctr -4 and ADAM17 confirm 1.
`COc1ccc2c(c1)[C@H]1[C@H](CO2)[C@H](c2ccccc2)[C@]2(C)C(=O)Nc3cc(C)ccc3C(=O)N12` gave ADAM17 inh 1, CendR NRP1 mod 10, HGIII-sPLA2 inh -2, proKLK7 act -1 and ADAM10 inh 3.
`COc1cc(-c2coc3c(C(=O)NCc4cccc(Cl)c4)cccc23)ccc1O` gave ADAM17 inh 8.6*, CendR NRP1 mod -4, HGIII-sPLA2 inh -15, proKLK7 act 0, ADAM10 inh 15, ADAM10 ctr 27* and ADAM17 confirm 13*.
`C[C@H](CO)N1C[C@H](C)[C@@H](CN(C)C(=O)Nc2ccc3c(c2)OCO3)Oc2ccc(NC(=O)Nc3ccc(C(F)(F)F)cc3)cc2C1=O` gave ADAM17 inh 11*, CendR NRP1 mod 4, HGIII-sPLA2 inh -13, proKLK7 act 0, ADAM10 inh 19, ADAM10 ctr 21* and ADAM17 confirm 15*.

Screens deposited in PubChem by several laboratories.
